Screening results (PubChem)
The list is not random: actives were taken first. Their share in the collection is about 18%.
RORg inh: inhibitors of mouse ROR gamma transcriptional activity; Potency, µM (series often up to 53.6 µM), hits mostly inhibitors; P51450; 310,000 tested, 5.4% active; Drosophila S2 Gal4-RORgamma UAS-luciferase reporter, 20 h; AID 2551; also: nearly all actives have a fitted effect of over 60% in size
Target sequence (P51450 whole entry, looked up, the tested form may be a part): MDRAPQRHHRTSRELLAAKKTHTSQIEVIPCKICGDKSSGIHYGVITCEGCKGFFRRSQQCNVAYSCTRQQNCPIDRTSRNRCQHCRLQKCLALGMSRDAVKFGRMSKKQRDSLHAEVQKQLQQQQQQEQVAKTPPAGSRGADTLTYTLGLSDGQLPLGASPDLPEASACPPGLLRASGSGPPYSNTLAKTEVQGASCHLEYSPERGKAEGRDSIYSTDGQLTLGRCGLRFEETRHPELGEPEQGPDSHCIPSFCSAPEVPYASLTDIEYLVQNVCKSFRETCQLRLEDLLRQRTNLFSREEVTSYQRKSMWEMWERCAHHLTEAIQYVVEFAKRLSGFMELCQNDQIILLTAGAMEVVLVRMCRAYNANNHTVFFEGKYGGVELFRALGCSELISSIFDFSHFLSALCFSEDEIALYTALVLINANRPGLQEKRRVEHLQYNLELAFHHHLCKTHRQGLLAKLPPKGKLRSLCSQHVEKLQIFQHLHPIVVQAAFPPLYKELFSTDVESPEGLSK
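Read-out: Photinus luciferase luminescence; inhibitors lower reporter signal. Insect Schneider cells with Gal4-ROR gamma fusion under metallothionein promoter, UAS reporter; 700 uM final copper sulfate induction, 20 hr, ambient temperature.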
TDP1 cell CPT: DT40-hTDP1 cell growth loss with CPT; chicken DT40 Tdp1-/-;hTDP1 cells + 20 nM CPT, ATP luminescence, 48 h; AID 686979; 420,000 tested, 12% active; Potency, µM (titrated, usually from 46.2 µM), most hits filed as inhibitors; also: nearly all actives have a fitted effect of over 55% in size
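Chicken DT40 Tdp1-/- cells complemented with human TDP1, 400 cells/well, exposed to compounds plus 20 nM camptothecin for at least 48 h at 37 C; viability read as ATP content by CellTiter-Glo luminescence.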
VP16 counter: Gal4-VP16 reporter inhibition counter-screen; Drosophila S2 Gal4-VP16 UAS-luciferase, luminescence, 20 h; Potency, µM (highest dose often 53.6 µM), actives largely listed as inhibitors; 310,000 tested, 3.5% active; AID 2546;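 also: Gal4-VP16 expression switched on by copper sulfate through the metallothionein promoter; nearly all actives have a fitted effect of over 50% in size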
IL-1B inflam inh: blocks inflammasome-driven IL-1 beta release; THP-1 LPS/ATP IL-1B secretion, AlphaLISA, 16 h; hits give low values; 360,000 tested, 4.7% active; AID 743279; activity change, % at 57.5 µM; in the data active = activity change below about -50%; inconclusive = mostly about -30% to -49%
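THP-1 cells pretreated 1 hr with compounds (up to 57.5 uM final), then stimulated with LPS (250 ng/mL final) plus ATP (1.25 mM final); secreted IL-1B measured by AlphaLISA after 16 hr, decreased signal indicating inhibition.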
LDHA block: LDHA (human) enzyme inhibition; P00338; purified LDHA, NADH/diaphorase-resazurin fluorescence; hits give low values; activity change, % (values are at about 110 or 230 µM); 480,000 tested, 0.15% active; in the data active = activity change below about -30%; inconclusive = mostly about -25% to -30%
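Human LDH5 at 2 nM final in Tris HCl pH 7.4 with 0.06 mM NADH and 0.2 mM pyruvate, reacted 5 minutes at room temperature. Remaining NADH coupled via diaphorase/resazurin; resorufin fluorescence read at 0 and 20 minutes, normalized to enzyme-free and DMSO wells.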
DT40 TDP1 no CPT: qHTS for Inhibitors of human tyrosyl-DNA phosphodiesterase 1 (TDP1): qHTS in cells in absence of CPT | Potency, µM (top dose mostly 46.2 µM), hits mostly inhibitors | 420,000 tested, 15% active | DT40 Tdp1-/- hTDP1 cells, no CPT, ATP luminescence, 48 h; also: nearly all actives have a fitted effect of over 55% in size
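Chicken DT40 Tdp1-/- cells stably complemented with human TDP1 were seeded at 400 cells/well with DMSO in place of 20 nM camptothecin. After compound pinning, cells grew at least 48 hr at 37 °C; viability read by CellTiter-Glo luminescence.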
Hits are given with their value; 0 = inactive; ? = inconclusive; - = no result given; [ ] = remark or other dose. Unless noted, calls follow the shape of the dose curve; as a rule, active = well fitted curve in the direction sought with a large enough effect; inconclusive = small, poorly fitted or top-dose-only effect, or another doubt; inactive = no such curve, though single readings can be large; an effect the other way counts as inactive or inconclusive.

SMILES	RORg inh	TDP1 cell CPT	VP16 counter	IL-1B inflam inh	LDHA block	DT40 TDP1 no CPT
Cc1cc(N/N=C\c2ccccc2)nc(-c2ccccc2O)n1	0	?	?	?	0	?
COc1cc(C2Nc3ccccc3C(=O)N2Cc2ccccc2)ccc1OCc1ccccc1 (stereo not drawn)	-	?	-	-	0	?
COC(=O)N[C@@H]1C[C@H]2[C@@H]3CC[C@H]4C[C@@H](OC)CC[C@]4(C)[C@H]3CC[C@@]12C	-	13µM	-	0	0	15µM
O=C(COc1ccc(F)cc1)Nc1ccc(Cl)c(-c2nc3ccccc3[nH]2)c1	-	?	-	-	0	20.6µM
CCOC(=O)CSc1nc2ccc(N3CCOCC3)cc2c(=O)n1Cc1ccccc1	13µM	?	?	0	0	0
CCN(CC)c1ccc(NC(=O)COc2ccc3c(=O)c(Oc4ccccc4F)c(C)oc3c2)cc1	-	-	-	-	0	-
CC(=O)NC(=S)Nc1ccccc1C(=O)Nc1ccccc1	0	0	0	0	0	?
O=C(Nc1cccc2c1CCCC2)c1cc(C2CCCCN2S(=O)(=O)c2cccs2)on1 (stereo not drawn)	-	16µM	-	0	0	23µM
O=S1(=O)CCOC[C@H](CC2CCCCC2)N1Cc1cccc(C(F)(F)F)c1	0	?	0	0	0	18.4µM
CC(=O)Nc1ccc(S(=O)(=O)N2CCCC(C(=O)N3CCN(c4ccccc4)CC3)C2)cc1 (stereo not drawn)	-	23.1µM	-	0	0	20.6µM
CC(NC1CCCc2c1[nH]c1ccc(-c3ccccc3)cc21)c1ccccc1 (stereo not drawn)	-	-	-	-	0	-
COc1ccc(OC)c(NC(=S)NCCC(c2ccccc2)c2ccccc2)c1	-	?	-	0	0	14.6µM
COc1ccc(CC(=O)NCc2ccc3c(c2)cc(C)n3C)cc1	0	0	0	0	0	0
Cc1ccc(Cl)cc1NC(=O)c1oc2ccc(S(=O)(=O)N3CCC4(CC3)OCCO4)cc2c1C	-	0	-	-	0	0
CC[N+](CC)(CC#Cc1ccccc1)CC(=O)C(C)(C)C	-	-	-	-	0	-
CN(C)c1ccc(C(C(=O)NCC2CCCO2)N(Cc2ccco2)C(=O)c2snc(C(N)=O)c2N)cc1 (stereo not drawn)	0	?	0	0	0	?
Nc1cc(N)cc(Cc2ccccc2)c1	-	0	-	0	0	0
COc1ccc(NC(=O)CSc2cn(CCNC(=O)c3ccc(OC)cc3)c3ccccc23)cc1	-	?	-	-	0	25.9µM
CN(C)S(=O)(=O)c1ccc(NC(=O)CSc2nc3ccccc3n2-c2ccccc2)cc1	0	?	0	0	0	20.6µM
Cc1ccc(N(C(=O)c2ccccc2Cl)C2=NC(C)CS2)c(C)c1 (stereo not drawn)	0	?	0	0	0	18µM
Cc1ccc(C(=O)Cn2c(=N)n(CCN3CCOCC3)c3ccccc32)cc1	-	?	-	0	0	?
O=C(Nc1oc2ccccc2c(=O)c1-c1ccc2c(c1)OCO2)C1CCCCC1	-	-	-	-	0	-
CCc1ccc(/C=C/C(=O)c2cc3cccc(OC)c3oc2=O)cc1	-	-	-	-	0	-
O=C(O)/C=C/C(=O)Nc1ccccc1SC(F)(F)C(F)(F)C(F)(F)F	0	?	0	-104	0	?
O=C(CN(c1ccc(Cl)c(Cl)c1)S(=O)(=O)c1ccccc1)N1CCCCCC1	-	-	-	-	0	-
SMILES	RORg inh	TDP1 cell CPT	VP16 counter	IL-1B inflam inh	LDHA block	DT40 TDP1 no CPT
CN(CC(=O)Nc1ccccc1Cl)CC(=O)N(CCC#N)c1ccccc1F	-	-	-	-	0	-
Cc1cc(/C=C2\SC(=S)NC2=O)cc(C)c1O	0	?	0	?	0	?
CC(=O)C12OC(C)(C)OC1CC1C3CCC4=CC(=O)C=CC4(C)C3(F)C(O)CC12C (stereo not drawn)	-	0	-	-57	0	0
COc1cc(/C=N/Nc2nc(Nc3ccccc3)nc(N3CCCCC3)n2)ccc1OCC(=O)O	0	?	0	0	0	?
CC(C)c1ccc(CNC(=O)C2CCCN2S(=O)(=O)c2ccccc2)cc1 (stereo not drawn)	0	?	0	0	0	12µM
O=C1Nc2ccccc2/C1=C/c1ccccc1Cl	?	0	0	0	0	?
O=C(NN=Cc1ccc2c(c1)CCC2)c1ccccc1[N+](=O)[O-]	-	23.1µM	-	0	0	18.4µM
CCn1cc(C(=O)NCc2ccco2)c(=O)c2cc(F)c(N3CCN(C(=O)c4ccco4)CC3)cc21	0	20.6µM	0	?	0	?
